Source: PubChem
IL1B secr inh: inhibitors of inflammasome signaling (IL-1 beta secretion); 4.7% of 360,000 active; THP-1 LPS/ATP IL-1B secretion, AlphaLISA, 16 h; hits give low values; activity change, % at 57.5 µM; in the data active means activity change below about -50%; inconclusive means mostly about -30% to -49%; further: on the % scale 0 is the no-effect control and ±100 the full control effect
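Secreted IL-1B measured by AlphaLISA bead assay after 16 h compound exposure of THP-1 cells; compounds (final up to 57.5 uM) added 1 h before LPS (250 ng/mL) and ATP (1.25 mM) stimulation; lower signal means less secretion.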
TGFb SMAD3 inh: inhibitors of TGF-b signaling; HepG2 CAGA-GFP TGF-b/SMAD3 reporter, GFP fluorescence, 18 h; TGF-beta stimulated, 500 pg/mL final; Potency, µM (highest dose often 46.1 µM), for inactives: top-dose activity, negative = inhibition, most hits filed as inhibitors; 1.2% of 410,000 active; AID 588855; further: potency means the concentration at half of the fitted maximal effect; on the % scale 0 is the no-effect control and ±100 the full control effect; nearly all actives have a fitted effect of over 65% in size
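First, reporter cells (HEPG2 CAGA-GFP) rested 2 h at 37 degrees C. Next, compounds were pinned in and TGF-beta added to 500 pg/mL final. After 18 h, GFP was imaged per cell and summed per well.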
DT40 TDP1 no CPT: qHTS for Inhibitors of human tyrosyl-DNA phosphodiesterase 1 (TDP1): qHTS in cells in absence of CPT. DT40 Tdp1-/- hTDP1 cells, no CPT, ATP luminescence, 48 h. Potency, µM (highest dose often 46.2 µM), for inactives: at the top dose activity change, negative = growth inhibition, most hits filed as inhibitors. 15% of 420,000 active. AID 686978, 2013; further: potency means the concentration at half of the fitted maximal effect; on the % scale 0 is the no-effect control and ±100 the full control effect; nearly all actives have a fitted effect of over 55% in size
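Growth kinetics read by CellTiter-Glo luminescence after ≥48 hr at 37 °C. Cells: DT40 Tdp1-/- stably carrying human TDP1, 400 per well, compound exposure in the absence of CPT (DMSO vehicle).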
TDP1 cell CPT: DT40-hTDP1 cell growth loss with CPT | chicken DT40 Tdp1-/-;hTDP1 cells + 20 nM CPT, ATP luminescence, 48 h | Potency, µM (highest dose often 46.2 µM), for the others: top-dose activity change, negative = growth inhibition, usual class: inhibitors | 12% of 420,000 active | AID 686979; further: potency means the concentration at half of the fitted maximal effect; on the % scale 0 is the no-effect control and ±100 the full control effect; nearly all actives have a fitted effect of over 55% in size
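Chicken DT40 Tdp1-/- cells complemented with human TDP1, 400 cells/well, exposed to compounds plus 20 nM camptothecin for at least 48 h at 37 C; viability read as ATP content by CellTiter-Glo luminescence.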
HepG2 tox: counter-screen for TGF-b inhibitors: cytotoxicity in HepG2 cells; HepG2 CAGA-GFP viability, ATP luminescence, 18 h; Potency, µM (series often up to 46.1 µM), for the others: at the top dose activity change, negative = cytotoxicity, most hits filed as cytotoxic; 0.76% of 410,000 active; AID 588856; further: potency means the concentration at half of the fitted maximal effect
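HepG2 CAGA-GFP cells (1000/well, DMEM with 1% FBS) received compound, then TGF-beta at 500 pg/mL final, and were incubated 18 hours at 37 degrees C. Viability was read by CellTiter-Glo luminescence. Media-only wells were set as complete cell-killing and DMSO as no toxicity.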
TDP1 inh: TDP1 (human) enzyme inhibition | Q9NUW8 | recombinant TDP1, AlphaScreen DNA substrate cleavage | Potency, µM (highest dose often 130 µM), for the others: at the highest dose activity change, negative = inhibition, hits mostly inhibitors | 0.28% of 350,000 active; further: potency means the concentration at half of the fitted maximal effect; on the % scale 0 is the no-effect control and ±100 the full control effect; nearly all actives have a fitted effect of over 40% in size
Target sequence (Q9NUW8 whole entry, looked up): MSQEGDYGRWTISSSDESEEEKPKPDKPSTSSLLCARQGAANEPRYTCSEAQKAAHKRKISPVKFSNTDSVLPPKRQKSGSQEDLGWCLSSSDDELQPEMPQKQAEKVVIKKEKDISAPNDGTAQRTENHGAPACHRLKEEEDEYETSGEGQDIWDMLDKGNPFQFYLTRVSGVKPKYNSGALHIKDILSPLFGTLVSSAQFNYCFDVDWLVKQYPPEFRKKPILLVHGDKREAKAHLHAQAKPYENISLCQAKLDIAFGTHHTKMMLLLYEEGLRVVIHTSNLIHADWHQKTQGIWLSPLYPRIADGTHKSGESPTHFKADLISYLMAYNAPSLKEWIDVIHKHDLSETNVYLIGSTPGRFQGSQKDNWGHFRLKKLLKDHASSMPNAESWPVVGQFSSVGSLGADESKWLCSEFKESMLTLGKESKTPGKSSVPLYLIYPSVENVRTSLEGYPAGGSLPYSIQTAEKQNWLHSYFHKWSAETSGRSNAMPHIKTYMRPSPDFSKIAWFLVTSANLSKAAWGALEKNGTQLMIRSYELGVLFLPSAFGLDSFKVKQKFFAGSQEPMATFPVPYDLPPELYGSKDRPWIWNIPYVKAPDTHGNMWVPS
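Enzyme-compound mixtures sat 15 min at room temperature, followed by a 5 min reaction with 15 nM final substrate and 10 min with AlphaScreen beads. Recombinant human Tdp1 was used at 1 nM final.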
Starred values were filed as active, the others as inactive; ? = inconclusive; . = no result given; [ ] = remark or other dose. Hits are enriched below; roughly 18% of the tested compounds scored in any of these assays. Unless noted, the call rests on the fitted dose curve; in most records, active means well fitted curve in the direction sought with a large enough effect; inconclusive means small, poorly fitted or top-dose-only effect, or another doubt; inactive means no such curve, though single readings can be large; an effect the other way counts as inactive or inconclusive.

SMILES | IL1B secr inh | TGFb SMAD3 inh | DT40 TDP1 no CPT | TDP1 cell CPT | HepG2 tox | TDP1 inh
CCCS(=O)(=O)c1nc(S(=O)(=O)c2ccc(C)cc2)c(NCc2ccccc2)s1 | . | . | ? | -27% | 4% | 3%
Cc1cc(C)c(Nc2ncnc3c2cnn3C)c(C)c1 | . | -4% | 16µM* | 21µM* | -1% | 8%
C=CC[N+]1([C@H]2C[C@H]3[C@@H]4CC[C@H]5C[C@H](OC(C)=O)[C@@H](N6CCCCC6)C[C@]5(C)[C@H]4CC[C@]3(C)[C@H]2OC(=O)CC)CCCCC1 | . | . | -16% | -5% | . | .
Cc1c(CCOC(=O)c2cccc([N+](=O)[O-])c2)sc[n+]1CC(=O)c1ccccc1 | -3 | 7% | ? | 8.2µM* | 9% | 0%
CCOC(=O)c1cc(-c2ccccc2)sc1NC(=O)c1ccc(OC)cc1 | -14 | 0% | ? | 7.3µM* | -9% | 1%
CCN1C(=O)c2ccccc2Sc2ccc(NC(=O)COc3ccc(Cl)cc3)cc21 | . | -40% | 18µM* | 16µM* | 10% | 11%
COc1cc(F)ccc1S(=O)(=O)N1CCN(c2ccccc2)CC1 | -9 | -23% | -20% | -2% | -38% | .
Cc1cccc2sc(N(Cc3cccnc3)C(=O)C3CCCCC3)nc12 | . | 10µM* | ? | ? | -41% | 3%
O=C(c1ccc([N+](=O)[O-])cc1)N1CCSC1c1ccc(Br)cc1 (stereo not given) | -6 | -2% | 18µM* | ? | -20% | 6%
COc1ccc(C/C(N)=N/OC(=O)c2cccc([N+](=O)[O-])c2)cc1 | -12 | ? | ? | ? | 2% | 5%
CC(=O)c1cc2c(cc1C)CCCC2(C)C | -3 | -12% | ? | -22% | -12% | .
O=C(NC1CCCCC1)C(c1ccnc2ccccc12)n1c(=O)c(-c2cc3ccccc3[nH]2)nc2ccccc21 (stereo not given) | -12 | . | 15µM* | ? | . | .
C#CCOCCOCCOCCNc1nc(N2CCN(C(=O)[C@H](CCCCN)n3cc(CCCC)nn3)CC2)nc(N2CCN(C(=O)[C@H](CCCCN)n3cc(CCC(=O)O)nn3)CC2)n1 | 38 | -23% | 5% | -3% | 0% | 3%
Cc1cc2ccccc2n1-c1ccc(C(=O)N2CCCCC2)s1 | . | ? | ? | ? | -41% | 0%
Cc1cccc(NC(=O)CSc2nc3ccc(NC(=O)c4ccccc4)cc3s2)c1 | . | ? | 6.5µM* | 8.2µM* | -31% | 7%
CCc1nc2c(OCc3ccccc3)cccn2c1N(C)C(=O)COc1ccccc1 | 14 | 2% | ? | 23µM* | -20% | .
CCn1c(=O)cc(SCC(=O)Nc2cc(OC)c(OC)c(OC)c2)c2ccccc21 | -6 | -5% | ? | 23µM* | -31% | -2%
O=C(CCC1CCCC1)Nc1ccc(C(=O)NCc2cccnc2)cc1 | -11 | -14% | ? | 15µM* | -6% | 6%
CC(NC(=O)CN(C)Cc1cccc(F)c1)c1ccccc1 (stereo not given) | -19 | -18% | 1% | -8% | 5% | .
Cc1ccc(OCCCNC2CCCC2)cc1 | -11 | 0% | -21% | -16% | -6% | 0%
O=Nc1c(-c2c(O)[nH]c3cc(Br)ccc23)[nH]c2ccccc12 | -106* | 8.9µM* | 15µM* | ? | 7.9µM* | 24%[56.1 µM]
CCOC(=O)c1c(Nc2cccc(C(=O)OC)c2)nnc(-c2ccccc2)c1-c1ccccc1 | . | -1% | ? | ? | -17% | .
